# A selection: hits, their analogues and other compounds. The true share with any hit is near 1.7%.
# GLP1R ag = GLP-1 receptor (human) agonism; AID 624172; actives 0.007% (n = 380,000); Potency, µM (series often up to 45.6 µM), for inactives: at the top dose activation, most hits filed as activators; HEK293 GLP-1R CRE-luciferase, luminescence, 4-6 h; cells express a hypersensitive GLP-1R form; also: % of control where 0% means no effect
# Target sequence (P43220 whole entry, looked up): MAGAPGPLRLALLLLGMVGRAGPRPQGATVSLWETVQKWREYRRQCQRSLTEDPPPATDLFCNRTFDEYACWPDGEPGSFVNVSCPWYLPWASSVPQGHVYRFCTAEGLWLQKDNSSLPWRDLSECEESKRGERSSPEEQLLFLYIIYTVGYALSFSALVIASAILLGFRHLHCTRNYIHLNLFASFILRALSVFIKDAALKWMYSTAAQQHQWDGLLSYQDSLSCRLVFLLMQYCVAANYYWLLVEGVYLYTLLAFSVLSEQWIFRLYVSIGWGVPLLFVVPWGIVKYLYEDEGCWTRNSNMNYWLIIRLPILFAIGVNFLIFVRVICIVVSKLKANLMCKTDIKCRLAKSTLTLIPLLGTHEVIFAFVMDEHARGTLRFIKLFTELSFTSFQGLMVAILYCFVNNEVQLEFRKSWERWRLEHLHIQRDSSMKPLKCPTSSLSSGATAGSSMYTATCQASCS
# PTHR1 ag = agonists of human PTHR1 parathyroid hormone receptor; Q03431; HEK293 GP2 PTHR1 cells, GloSensor cAMP luminescence, 1 h; Potency, µM (titrated, usually from 115 µM), inactives show top-dose activation, usual class: activators; actives 0.075% (n = 410,000); AID 743266; also: nearly all actives have a fitted effect of over 55% in size
#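 HEK-293-derived GP2 cells expressing PTHR1 and a GloSensor cAMP reporter, 3,000/well, plated overnight, given luciferin plus IBMX (each 0.5 mM as added) for 1 h at 37 °C, then compound for 1 h at 37 °C. Luminescence was read after 15 min at room temperature.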
# GLP1R cytotox = cytotoxicity counter-screen for GLP-1 receptor inverse agonists; HEK293 cAMP-luciferase reporter cells, luminescence, 24 h; Potency, µM (doses to about 38.3 µM), for inactives: at the top dose activity change, negative = inhibition, actives largely listed as inhibitors; actives 0.13% (n = 410,000); AID 624418;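 also: loss of luciferase light is scored as toxicity; % is scaled to controls: 0 for no effect and ±100 for the full control effect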
#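 Quantitative HTS format, 1536 wells, 200 cells/uL seeded. Compounds: 23 nL, 24 h, 37 °C. Detection: luciferase reagent, luminescence at 12 min RT; decreased signal taken as cytotoxic.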
# GLP-1R inv ag = inverse agonists of human GLP-1 receptor; P43220; HEK293 GLP-1R CRE-luciferase, luminescence, 24 h; GLP-1R form is constitutively active; Potency, µM (top dose mostly 38.3 µM), inactives show at the top dose activity change, negative = inhibition, actives largely listed as inhibitors; actives 1.6% (n = 410,000); AID 624417; also: % is scaled to controls: 0 for no effect and ±100 for the full control effect; nearly all actives have a fitted effect of over 55% in size
#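 Readout was luciferase luminescence, measured 12 min after detection reagent at room temperature. Beforehand, GLP-1R reporter HEK293 cells had sat 12 h, then received compounds for 24 hr at 37 deg C.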
# Active calls of the source: *; i = inactive; ? = inconclusive; · = not tested or not shown; ! = a repeat was not active; [ ] = another dose, or the depositor's remark. Calls follow the shape of the dose curve; as a rule, active = well fitted curve in the direction sought with a large enough effect; inconclusive = small, poorly fitted or top-dose-only effect, or another doubt; inactive = no such curve, though single readings can be large; an effect the other way counts as inactive or inconclusive. Potency is read from the fitted curve at half-maximal effect.
SMILES,GLP1R ag,PTHR1 ag,GLP1R cytotox,GLP-1R inv ag
Cc1ccccc1C(=O)NC(=S)Nc1ccc(S(=O)(=O)N(C)c2ccccc2)cc1,-6%,-10%,8%,8.9µM*
N#Cc1c(F)cccc1NCCCn1ccnc1,16%,i,4%,10%
CCCCCCCCN1[C@@H](CC(=O)OCC)c2ccc(C(F)(F)F)cc2S1(=O)=O,-4%,-25%,-21%,10µM*
Cc1cccc(NC(=S)NCc2ccccn2)c1,0%,i,?,?
CC1CC(C)CN(CCCNC(=O)c2cc3c(s2)-c2ccccc2OC3)C1 (configuration not stated),-1%,?,-24%,?
Cc1cccc(C)c1NC(=O)C1c2ccccc2OCC(=O)N1Cc1ccccc1 (configuration not stated),-1%,?,-12%,-18%
COc1ccc(C2=Nn3c(nnc3-c3ccncc3)SC2)cc1OC,?,i,4%,0%
Cc1nn(CC(=O)Nc2ccc(Cl)cn2)c(C)c1Br,0%,-23%,7%,-15%
CCN(C(=O)CSc1nc2ccccc2nc1Cc1cccc(OC)c1)c1cccc(C)c1,·,-29%,-4%,11µM*
O=C(CSc1nc(-c2ccccc2)c(-c2ccccc2)o1)N1CCCCC1,-1%,-31%,2%,11µM*
COc1ccc(NC(=S)N=Nc2c(O)[nH]c3ccccc23)cc1,-4%,-23%,3.2µM*,?
Nc1nc(N=Nc2ccc(O)cc2)cc(=O)[nH]1,1%,7%,10µM*,-8%
O=C(Nc1ccc(Cl)cc1)Nc1cccc(C(=O)O)c1,-8%,-16%,1%,1µM*
COc1ccc(N2CCN(C(=S)NC(=O)c3cccs3)CC2)c([N+](=O)[O-])c1,9%,-12%,?,?
O=C1[C@@H]2Cc3c([nH]c4ccccc34)C(c3ccccc3)N2C(=O)CN1C1CCN(Cc2ccccc2)CC1 (some centres not stated),0%,-8%,?,2.2µM*
CCN1CCCC1CNC(=O)c1ccc(Sc2ccc(F)cc2)c([N+](=O)[O-])c1 (configuration not stated),10%,i,3%,?
Cc1cccc(-c2cccc(NC(=O)C3CCCN(C(=O)c4csc(C)n4)C3)c2)c1 (configuration not stated),7%,-50%,-16%,5µM*
CC(C)CN=C(NS(=O)(=O)c1ccccc1)C(Cl)(Cl)Cl,-24%,-3%,-1%,7.9µM*
O=C(CSc1nnnn1C1CCCC1)N1CCCc2ccccc21,19%,-33%,28%,?
Cc1cccc(-c2noc(CCC(=O)NCCc3ccccc3)n2)c1,17%,-39%,1%,?
OC(COc1ccccc1)CN1CCN(C(c2ccccc2)c2ccccc2)CC1 (configuration not stated),0%,?,-15%,?
CCC1Nc2ncnc(N3CCCCC3)c2N(Cc2ccc(Cl)cc2)C1=O (configuration not stated),-1%,-49%,-36%,10µM*!
COc1ccc(NC(=O)CCn2c(-c3ccc(F)cc3)cc(C(C)=O)c2C)c(OC)c1,·,i,-20%,5%
Cc1nonc1OCCn1c([N+](=O)[O-])cnc1C,-5%,i,4%,-4%
Oc1ccccc1N1CCN(c2ncnc3scc(-c4ccccc4)c23)CC1,14%,-12%,-26%,11µM*
SMILES,GLP1R ag,PTHR1 ag,GLP1R cytotox,GLP-1R inv ag
CN(C)CCNC(=O)c1cccc2nc3c(ccc4ccccc43)nc12,-10%,-20%,11%,8.9µM*
CN(CC(=O)NNC(=O)Cc1ccccc1F)S(=O)(=O)c1ccc(Cl)cc1,7%,-34%,0%,-14%
O=C1c2ccccc2C(=O)N1CC(=O)N1c2ccccc2CCc2ccccc21,-3%,i,-21%,0%
CCS(=O)(=O)N1CCc2cc(C(=O)Nc3cccc(C)c3C)ccc21,·,i,-13%,9%
CCOC(=O)[C@]12CCCC=C1N(Cc1ccccc1)C(=O)[C@H](CC(=O)NCCCN1CCCC1=O)C2,·,-22%,2%,8%
CCCCn1c(N)c(N(CCOC)C(=O)COC(=O)COc2cc(C)c(Cl)cc2C(C)C)c(=O)[nH]c1=O,11%,-7%,-12%,10µM*
CCOC(=O)Nc1ccc2c(c1)C(=NO)c1ccccc1-2,6%,-9%,-39%,?
O=C(CSc1nnc(Cc2cccs2)n1-c1ccccc1)NC1CCCCC1,-3%,-9%[57.5 µM],-15%,1.4µM*
O=C(OCc1ccccc1)N(CCF)c1cn(Cc2ccccc2)c(=O)n(Cc2ccccc2)c1=O,18%,-18%,-3%,10µM*
Cc1ccccc1Cn1c(CN2CCC(C(=O)NCCc3ccccc3)CC2)cc2ccccc21,·,-18%,2%,11µM*
CN1CC[C@H](c2c(O)cc(O)c3c(=O)cc(-c4ccccc4Cl)oc23)[C@@H](O)C1,-11%,·,·,·
O=C(OCC(=O)N(CCc1ccccc1)Cc1ccccc1)c1cccc(O)c1,18%,-9%,4%,?
CC(C)(C)NC(=O)NC(=O)COc1ccc(Br)cc1Br,13%,-32%,-7%,10µM*
O=C(Oc1cccc2cccnc12)c1ccc(N2C(=O)C3C4CCC(C4)C3C2=O)cc1 (configuration not stated),0%,-15%,3.2µM*,2.8µM*
CCCN(C(=O)CCc1nc(-c2ccc(C)cc2)no1)c1ccc(OCC)cc1,·,i,5%,11µM*
CC1(C)CC2CC(C)(CN2/C=N/c2sc3c(c2C#N)CC(C)(C)NC3(C)C)C1 (configuration not stated),17%,11%,?,1.1µM*
COc1ccccc1NS(=O)(=O)c1cc(C(=O)N2CCN(C/C=C/c3ccccc3)CC2)ccc1C,-1%,-6%,-11%,10µM*
COc1ccc(CCNC(=O)c2nn(C)c3c2CS(=O)(=O)c2ccccc2-3)cc1OC,15%,i,-15%,20%
CCOC(=O)C1(Cc2cccc(OC)c2)CCN(Cc2cccc(OC)c2OC)CC1,7%,-32%,-21%,?
COc1ccc(C(=O)N2N=C(c3ccc(NS(C)(=O)=O)cc3)CC2c2cccs2)cc1 (configuration not stated),22%,i,-10%,?
Cc1ccc(C)n1-n1c(C)nc2sc3c(c2c1=O)CCCCC3,2%,-3%[57.5 µM],-13%,11µM*
Cn1nnnc1SCCNCc1cc(Br)ccc1OCc1ccccc1Cl,-2%,-4%,-13%,10µM*
Cc1ccc(CC(=O)NC2CCCc3ccccc32)cc1C (configuration not stated),12%,-6%,6%,?

# Screening data deposited in PubChem by National Center for Advancing Translational Sciences (NCATS).
